PglD DTNB: inhibitors of Campylobacter jejuni PglD acetyltransferase. purified PglD enzyme, DTNB colorimetric CoA detection. inhibition, % at 12.5 µM. actives 0.098% (n = 360,000); in the data active = inhibition above about 16%, passing the limit was not always enough; inconclusive = no clear call, values can overlap the other calls
HIV Env fusion: inhibitors of HIV Env-mediated cell fusion. AID 651610. actives 1.1% (n = 360,000). inhibition, % at 12.3 µM. HeLa-JRFL Env/CEM21 cell fusion, luciferase;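 active = mean replicate inhibition score of at least 50 and every replicate individually at or above 50; inconclusive = only one of the two criteria met; inactive = mean below 50 and not all replicates reaching 50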;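 note: 0% = plate neutral controls and 100% = maraviroc near 300 nM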
NSD2 inh: NSD2 (human) methyltransferase inhibition. AID 743445. NSD2 peptide methylation, AlphaScreen, 120 min. actives 0.54% (n = 310,000). inhibition, % at 12.5 µM; in the data active = inhibition above about 50%
ALR H2O2 inh: blocks human ALR sulfhydryl oxidase activity; purified ALR, DTT oxidation, H2O2 HRP-luminol luminescence; inhibition, % (concentration not given with the values); P55789; actives 3.8% (n = 290,000);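 active = mean replicate inhibition above about 79%, with every replicate also reaching it, limit read from the data; inconclusive = only one of the two criteria met; inactive = mean below limit and not every replicate reaching it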
F508del corr: correctors of CFTR F508del function in bronchial epithelial cells. actives 0.36% (n = 350,000). CFBE cells, YFP halide quenching; stimulated with forskolin plus potentiator P3; % fluorescence drop versus neutral controls. AID 720511. activity (quench increase), % at 7.58 µM;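 active = mean added fluorescence quench of at least 8% versus neutral control, with both replicates also reaching 8%; inconclusive = only one of the mean or replicate conditions met; inactive = mean below 8% and not both replicates reaching 8%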;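 note: cells transiently co-express mutant CFTR-F508del with the halide-sensitive YFP; corrector assay measuring rescue of mutant channel to the surface after 24 h compound exposure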
Casp6 inh: inhibitors of human caspase-6; AID 686996; P55212; inhibition, % at 12.5 µM; actives 0.53% (n = 350,000); purified caspase-6, Z-VEID-R110 cleavage fluorescence;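 active = mean inhibition across replicates at least about 35%, with every replicate also reaching that limit, limit read from the data; inconclusive = only one of the two criteria met; inactive = neither criterion met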;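 note: 0% = median of neutral control wells and 100% = no fluorescence left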
Starred values were filed as active, the others as inactive; ? = inconclusive; nt = no result shown; [ ] = remark or other dose. Shown are actives, neighbours in structure and some others; about 4.1% of the full set was active somewhere.

SMILES	PglD DTNB	HIV Env fusion	NSD2 inh	ALR H2O2 inh	F508del corr	Casp6 inh
COC(=O)c1[nH]c2ccc(C)cc2c1NS(=O)(=O)c1ccc(F)cc1	0.0	nt	-0.7	78.9*	nt	nt
O=C(NC(=S)N1CCCc2ccccc21)c1ccccc1	nt	nt	nt	98.6*	nt	nt
[O-]c1c[n+](-c2ccccc2)no1	nt	-11.3	-5.3	-5.0	-1.2	0.1
COc1ccc(NC(=O)CSC2CC(=O)N(c3ccc4c(c3)OCCO4)C2=O)cc1 (stereo not given)	4.4	11.8	-1.9	98.5*	nt	nt
CC(=O)N1CCN=C1SCc1cccc(Cl)c1	0.9	11.5	-2.9	99.6*	1.6	3.8
CCCc1cc(=O)oc2c(CN3CCOCC3)c(O)ccc12	3.9	nt	1.3	12.4	nt	nt
CCCCCNC(=O)C(c1ccc(OC)cc1)n1c(=O)c(-c2cc3ccccc3[nH]2)nc2ccccc21 (stereo not given)	nt	26.4	nt	nt	0.7	-3.1
Cc1occc1-c1n[nH]c(=S)n1C	nt	-30.5	0.0	1.9	-0.7	1.0
Cc1cccc(S(=O)(=O)N2[C@@H]3Cn4c(cccc4=O)[C@H]2[C@@H](C(=O)NC2CCC2)[C@@H]3CO)c1	-1.9	nt	nt	nt	-2.9	-0.4
COc1cccc(NC(=O)CSc2nc(O)c(C)c(=O)n2-c2ccc(C)cc2)c1	1.1	-0.2	6.1	98.2*	-1.4	7.0
S=C(NCCc1ccccn1)Nc1cccc(Cl)c1	nt	1.8	1.0	97.5*	nt	0.2
CC(=O)NC[C@H]1[C@@H](c2ccc(-c3cccc(F)c3)cc2)[C@@H](CO)N1C(=O)C1CC1	nt	nt	nt	nt	0.8	3.7
Fc1ccc(NC(=S)N2CCCN(c3ccc(C(F)(F)F)cn3)CC2)c(F)c1	-4.2	61.1*	-3.4	-6.0	-4.0	-0.1
CN(C)C(=O)C[C@H]1C[C@H]2c3cc(NC(=O)NC4CCCCC4)ccc3O[C@H]2[C@@H](CO)O1	-1.7	15.7[16.7 µM]	nt	nt	0.1	-2.0
CCC(c1nnnn1CCOC)N(Cc1cc2c(C)cc(C)cc2[nH]c1=O)CC1CCCO1 (stereo not given)	-4.9	nt	1.1	-1.7	1.9	2.4
CN(C)c1ccc(/C=N/NC(=O)c2ccc3c(c2)OCO3)cc1	-9.9	-13.8	-0.9	97.5*	-1.1	-0.4
CC1(C)OC(=O)C(=NNc2ccc(O)cc2)C(=O)O1	nt	nt	5.4	99.3*	nt	nt
COc1ccc(C(=O)OCC(=O)NCC2CCCO2)cc1 (stereo not given)	nt	-3.0	-7.9	-3.0	-3.9	-2.7
CCOC(=O)c1c(CSCc2ccccc2)oc2ccc(O)c(CN(C)C)c12	1.0	57.6*	nt	-10.0	0.5	2.3
Cc1nc(NC(=O)COC(=O)/C=C/c2ccco2)c(Cl)cc1Cl	-0.3	nt	1.5	3.6	-1.2	49.5*
Cc1ccccc1OC(=O)n1c(=S)oc2cc(Cl)ccc21	1.7	-4.5	nt	83.1*	nt	nt
Cc1ccc(C(=O)OC(C)C(=O)NC2CCCCC2C)s1 (stereo not given)	-1.3	nt	-0.4	-2.8	-0.9	-2.5
Cc1ccc(NC(=S)Nc2cccc(-c3n[nH]c(=S)o3)c2)cc1	nt	-9.5	7.7	88.9*	1.5	3.6
CCCNc1nc2c(c(=O)n(C)c(=O)n2C)n1CCc1ccccc1	-4.2	46.4	1.8	54.0	nt	nt
CC12CCC(C(=O)N/N=C/c3ccc(O)cc3)(OC1=O)C2(C)C (stereo not given)	3.5	8.6	-4.8	99.4*	3.1	0.6
SMILES	PglD DTNB	HIV Env fusion	NSD2 inh	ALR H2O2 inh	F508del corr	Casp6 inh
C[C@H]1CCCCO[C@H](CN(C)S(=O)(=O)c2ccc(F)cc2)[C@@H](C)CN([C@@H](C)CO)C(=O)c2cc(NS(=O)(=O)c3ccc(Cl)cc3)ccc2O1	-0.9	10.9[16.7 µM]	nt	nt	3.6	0.0
COc1ccc(CNC(=O)CSc2ncnc3ccccc23)cc1OC	nt	-0.1	-1.0	88.7*	-1.8	-2.4
CC(=O)Nc1cccc(N2C(=O)CCC2=O)c1	10.2	nt	-1.9	-12.1	nt	nt
COc1ccc(-c2ccc([C@H]3[C@@H](CO)N4C(=O)CNC[C@@H]34)cc2)cc1	nt	nt	nt	nt	0.9	1.3
CCC(c1nnnn1CCOC)N(Cc1cc2cc(C)c(C)cc2[nH]c1=O)CC1CCCO1 (stereo not given)	0.3	-41.7	2.3	99.1*	nt	nt
Cc1nnc(N2C(=O)C(O)=C(C(=O)c3ccco3)C2c2ccc(C(C)C)cc2)s1 (stereo not given)	-4.7	nt	1.9	96.7*	nt	nt
CNC[C@@H]1OCCCC[C@H](C)Oc2ccc(NC(=O)Nc3ccc4c(c3)OCO4)cc2C(=O)N([C@H](C)CO)C[C@H]1C	nt	-15.3[16.7 µM]	nt	nt	-2.2	nt
CCN1C(=O)N(CC)c2cccc3cccc1c23	-3.4	5.8	0.0	-15.2	-1.6	-0.2
O=C(C[C@@H]1C=C[C@H](NC(=O)c2ccccc2)[C@H](CO)O1)NCc1ccc(Oc2ccccc2)cc1	3.0	60.6*[16.7 µM]	nt	nt	2.8	4.4
CCOC(=O)c1sc(=S)n(CC)c1N	nt	nt	5.9	98.8*	nt	nt
Cc1ccc2nc(Cc3ccc(N)cc3)[nH]c2c1	-8.0	-57.6	5.1	nt	nt	nt
CCNc1nc(NCC)n2c(SCC(=O)O)nnc2n1	1.8	nt	1.7	-20.0	nt	nt
CCN(CC)c1ccc(CN2CCCCCC2)cc1	3.1	nt	-1.0	97.6*	nt	nt
Cc1cc(C(=O)NNc2ccc(F)cc2)no1	-5.5	-14.5	-3.3	98.8*	0.0	-0.2
Cc1cc(Br)c(NC(=O)C(C)Sc2nnnn2C)c(Br)c1 (stereo not given)	2.0	-0.6	26.5	2.3	11.9*	-2.6
COc1ccccc1N1CCN(C(c2cccs2)C(C)NC(=O)c2cccnc2)CC1 (stereo not given)	4.1	-8.5	nt	97.9*	-7.3	2.2
O=C(NC1CCCC1)[C@H]1[C@H](CO)[C@H]2Cn3c(ccc(-c4ccncc4)c3=O)[C@H]2N1CCc1ccccc1	-0.7	nt	nt	nt	-0.1	5.7
O=C(Nc1ccc(Oc2ccc(NC(=O)Nc3ccc([N+](=O)[O-])cc3)cc2)cc1)Nc1ccc([N+](=O)[O-])cc1	2.4	59.7*	-0.7	nt	4.7	-4.1
CCCNC(=O)N1CC2(C1)[C@H](c1ccccc1)[C@@H](CO)N2Cc1ccccn1	nt	nt	nt	nt	0.5	-1.9
O=C1c2cccc3c([N+](=O)[O-])ccc(c23)C(=O)N1CCc1ccccn1	-1.1	-26.8	2.7	-23.9	-2.0	0.8
C[C@H](CO)N1C[C@H](C)[C@H](CN(C)CC2CCCCC2)Oc2c(NS(=O)(=O)c3ccc(Cl)cc3)cccc2C1=O	2.0	-51.1[16.7 µM]	nt	nt	-2.0	0.0
Cn1c(SCC(=O)c2cc3ccccc3o2)nnc1-c1ccccc1	-2.9	-12.7	nt	96.7*	-2.1	1.8
CSc1nc(-c2ccc(Cl)cc2Cl)[nH]c(=O)c1C#N	-6.7	-8.0	nt	96.4*	nt	3.1
CN(C)C(=O)C[C@H]1CC[C@@H]2[C@H](COC[C@@H](O)CN2Cc2ccc(C(F)(F)F)cc2)O1	0.0	-6.6[16.7 µM]	nt	nt	-1.5	0.6
O=C(C[C@H]1CC[C@H](NC(=O)Nc2ccccc2F)[C@H](CO)O1)NCc1ccc(F)cc1	nt	nt	nt	nt	-0.4	3.6

Screening data from PubChem.
